SMILES strings stand for the structures. The panel holds about 83,000 compounds, 20% with a hit somewhere; the sample as a whole holds those more often.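 Cells were grown in 96-well plates and exposed to the test compound at a single concentration for 48 hours; results are reported as percent growth, with values below 10 considered active.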 A number with no mark means an inactive call. The source made the active and inactive calls.

Data on 16 compounds can be found in PubChem BioAssay (NCI).

Holding throughout (test): NCI-60 one-dose screen, 48 h (100 = growth as untreated, 0 = no growth, -100 = all killed)
What all share (conditions): 10 µM unless noted

Experiment [1] relates to T-47D breast.
Experiment [2] concerns BT-549 breast.
For experiment [3], the system named is MDA-MB-435 melanoma.
The test system of experiment [4] is SW-620 colon.
Experiment [5] deals with MCF7 breast.
Experiment [6] relates to HCT-116 colon.
Experiment [7] deals with HCC-2998 colon.
The test system of experiment [8] is KM12 colon.

On to `N#Cc1cccc(C2C3=C(COC3=O)N(CCO)c3cc4c(cc32)CCC4)c1` (stereo not drawn), for which the growth in experiment [1] was 68.9%; in experiment [2], 33.5%; in experiment [3] it was -32.7% (active); in experiment [4], 21.2%; in experiment [5], 23.2%; in experiment [6], 8.71% (active). Also, the growth in experiment [7] was 12.7%; in experiment [8], 11%.
Consider `O=C1/C(=C\c2cccc3nccnc23)SC(=S)N1CCc1ccc(O)cc1`, for which the growth in experiment [1] is 82.5%; in experiment [2], 96%; in experiment [3], 97.4%; in experiment [4], 101%; in experiment [5] it was 94.4%; in experiment [6], 92%. Moreover, the growth in experiment [7] was 116%; in experiment [8] it was 97.1%.
`CC1(C)N=C(N)N=C(N)N1c1ccc(CCCCc2ccccc2)c(Cl)c1`: the growth in experiment [1] was 15.8%; in experiment [2], -16% (active); in experiment [3], 27.8%; in experiment [4], 20.5%; in experiment [5], 1.84% (active); in experiment [6] it was 13.9%. The growth was -43.9% (active) in experiment [7] and -79.7% (active) in experiment [8].
For `CC1(C)CC2=C3C=C[C@@H]4[C@@]5(C)CCC(=O)C(C)(C)[C@@H]5CC[C@@]4(C)[C@]3(C)CC[C@@]2(C(=O)O)C[C@H]1O`, the growth is 20.3% in experiment [1]; 34.3% in experiment [2]; 27.1% in experiment [3]; 32.9% in experiment [4]; 14.7% in experiment [5]; 0.846% (active) in experiment [6]. Further, the values for the growth in experiment [7] and in experiment [8] were 35.4% and 27%, respectively.
Turning to `C=CC(=O)Nc1ccc(Nc2nccc(-c3ccc(N4CCCC4)c(C#N)c3)n2)cc1`, the growth in experiment [1] was 41.5%; in experiment [2], 45.6%; in experiment [3], -11.8% (active); in experiment [4], 3% (active); in experiment [5], 9.75% (active); in experiment [6] it was 24.8%. Besides, the growth was 31.5% in experiment [7] and 14.6% in experiment [8].
As for `CC(=O)OC[C@]12CC[C@@H]([C@@H](C)c3nnc(-c4ccncc4)o3)[C@@H]1[C@H]1CC[C@@H]3[C@@]4(C)CC[C@H](OC(C)=O)C(C)(C)[C@@H]4CC[C@@]3(C)[C@]1(C)CC2`, the growth was 66.5% in experiment [1]; 74.6% in experiment [2]; 87% in experiment [3]; 66.3% in experiment [4]; 84.9% in experiment [5]; 45.2% in experiment [6]. For the same compound, the growth in experiment [7] was 101%; in experiment [8], 93.5%.
With `COc1ccc(/C(C)=C(\c2ccc(Cl)cc2)c2ccc(OCCN3CCCCC3)cc2)cc1`, the growth in experiment [1] was 48.1%; in experiment [2], 73.1%; in experiment [3], 58%; in experiment [4], 24.5%; in experiment [5], 20.3%; in experiment [6], 31.9%. The growth is 91.3% in experiment [7] and 25.7% in experiment [8].
Turning to `C/C=C(/C)n1cnc2c(Nc3ccccn3)nc(Cl)nc21`, the growth is 93.6% in experiment [1]; 103% in experiment [2]; 107% in experiment [3]; 103% in experiment [4]; 99.9% in experiment [5]; 104% in experiment [6]. Besides, the growth was 103% in experiment [7] and 109% in experiment [8].
Turning to `C=C1C(=O)O[C@H]2[C@H]1CC/C(COC(=O)c1cc3cc(Cl)ccc3[nH]1)=C\CC[C@@]1(C)O[C@@H]21`, the growth is -68.2% (active) in experiment [1]; -47.4% (active) in experiment [2]; -91.7% (active) in experiment [3]; -53.1% (active) in experiment [4]; -71.7% (active) in experiment [5]; -70.4% (active) in experiment [6]. The growth in experiment [7] was -70.5% (active); in experiment [8], -59.8% (active).
On to `Cc1cccc(-c2nc(Nc3ccc4ncsc4c3)c3ccccc3n2)n1`, for which the growth is 34.6% in experiment [1]; 87.9% in experiment [2]; 60.4% in experiment [3]; 79.8% in experiment [4]; 9.7% (active) in experiment [5]; 77.4% in experiment [6]. Also, the growth is 116% in experiment [7] and 63.1% in experiment [8].
Turning to `COC(=O)/C=C1/SC(=Nc2ccc([N+](=O)[O-])cc2)N(CCc2c[nH]c3ccc(O)cc23)C1=O`, the growth in experiment [1] was 53.9%; in experiment [2], 25.7%; in experiment [3], 43.1%; in experiment [4], 85.5%; in experiment [5] it was 30.6%; in experiment [6] it was 14.6%. Besides, the growth in experiment [7] was 20.9%; in experiment [8] it was 41.7%.
Regarding `CN(C)c1ccc(/C=C(\C#N)c2cc3ccccc3[nH]2)cc1`, the growth was 36.1% in experiment [1]; 42.4% in experiment [2]; -25.4% (active) in experiment [3]; 13.2% in experiment [4]; 19.9% in experiment [5]; 11.5% in experiment [6]. Further, the values for the growth in experiment [7] and in experiment [8] were 45.5% and 24.9%, respectively.
With `CCOC(=O)c1nn(CC(O)c2ccccc2)c(NC(=O)Nc2cccc(F)c2)c1C` (stereo not drawn), the growth in experiment [1] is 90.1%; in experiment [2], 101%; in experiment [3], 99.9%; in experiment [4], 95.9%; in experiment [5] it was 91.3%; in experiment [6], 96.4%. Further, the growth in experiment [7] is 98.3%; in experiment [8], 104%.
On to `COC(=O)C(Cc1ccccc1)NC(=O)c1ccc(NC(=O)c2[nH]c(C)c(Cl)c2Cl)c(OC(C)C)c1` (stereo not drawn), for which the growth in experiment [1] is 36.5%; in experiment [2], 82.1%; in experiment [3], 100%; in experiment [4], 42.4%; in experiment [5], 32.8%; in experiment [6] it was 0.768% (active). The growth is 80.1% in experiment [7] and 39.8% in experiment [8].
Consider `O=S(=O)(NCCNc1nccc(-c2c(-c3cccc(O)c3)nc3occn23)n1)c1ccc(Br)cc1`, for which the growth in experiment [1] is 11.3%; in experiment [2] it was 45.1%; in experiment [3] it was 13.1%; in experiment [4] it was 34.8%; in experiment [5] it was 17.7%; in experiment [6] it was 10.2%. Moreover, the growth is 50.7% in experiment [7] and 27% in experiment [8].
Take `CC1=C2[C@@H](CC1)[C@]1(C)O[C@@](c3ccccc3)(C[C@H]1OC(=O)CO)[C@H]2OC(=O)/C=C/c1ccccc1`: the growth in experiment [1] is 65.2%; in experiment [2] it was 0.952% (active); in experiment [3], -80.7% (active); in experiment [4], 104%; in experiment [5], 78.6%; in experiment [6] it was 86.2%. The growth was 93.2% in experiment [7] and 88.4% in experiment [8].
